Assay results reported in PubChem BioAssay AID1159580 (chemical genetic matrix, 2015).
Values joined by “and” are separate entries in the source; they are usually repeats but may differ in a detail not shown here. Equal entries are not always repeated. Among all 5,500 compounds or so, about 2,000 (36%) were called active. Inconclusive results (about 18%) are left out. No stated cut-off is given here; in the data, active means normalized growth mostly below about 0.91 (no sharp cut-off); inconclusive means no clear call, values can overlap the other calls; inactive means mostly above about 0.92. The list shows a part of the results.

Assay: chemical genetic growth profiling, strain panel (AID 1159580);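 further: tested at 20 µM; growth read once vehicle control cultures reached saturation at 30 °C; 1 = growth at the plate median or of vehicle wells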
Conditions: S. cerevisiae deletion strains, growth OD

Measured: normalized growth

N=c1nc(N2CCCCC2)cc(N)n1O
inactive: locus YAL013W, strain DEP1, stronger effect = lower value 0.981 and 0.989 | locus YAL021C, strain ccr4, stronger effect = lower value 0.989 | locus YAL026C, strain drs2, stronger effect = lower value 1 | locus YAL030W, strain snc1, stronger effect = lower value 0.984 | locus YAL040C, strain CLN3, stronger effect = lower value 1.03 | locus YBL061C, strain skt5, stronger effect = lower value 0.977 | locus YBR009C, strain hhf1, stronger effect = lower value 1 | locus YBR021W, strain FUR4, stronger effect = lower value 1.09 | locus YBR023C, strain chs3, stronger effect = lower value 0.985 | locus YBR171W, strain sec66, stronger effect = lower value 0.984 | locus YBR229C, strain ROT2, stronger effect = lower value 0.955 | locus YBR231C, strain swc5, stronger effect = lower value 1 | locus YBR279W, strain paf1, stronger effect = lower value 0.992 | locus YCL011C, strain gbp2, stronger effect = lower value 0.963 | locus YCL016C, strain dcc1, stronger effect = lower value 0.97 | locus YCL029C, strain bik1, stronger effect = lower value 0.99 | locus YCL061C, strain MRC1 (second series), stronger effect = lower value 1 | locus YCL061C, strain MRC1, stronger effect = lower value 0.991 | locus YCL069W, strain vba3, stronger effect = lower value 0.992 | locus YCR088W, strain abp1, stronger effect = lower value 0.989 | locus YDL005C, strain med2, stronger effect = lower value 0.997 | locus YDL035C, strain GPR1, stronger effect = lower value 0.98 | locus YDL040C, strain nat1, stronger effect = lower value 0.992 | locus YDL074C, strain BRE1, stronger effect = lower value 1.02 | locus YDL101C, strain DUN1, stronger effect = lower value 0.988 | locus YDL134C, strain PPH21, stronger effect = lower value 0.975 | locus YDL185W, strain tfp1, stronger effect = lower value 0.978 | locus YDL192W, strain arf1, stronger effect = lower value 0.983 | locus YDR001C, strain nth1, stronger effect = lower value 0.979 | locus YDR069C, strain doa4, stronger effect = lower value 0.996 | locus YDR101C, strain arx1, stronger effect = lower value 1.01 | locus YDR137W, strain rgp1, stronger effect = lower value 0.977 | locus YDR150W, strain NUM1, stronger effect = lower value 0.963 and 1.01 | locus YDR159W, strain sac3, stronger effect = lower value 1.04 | locus YDR162C, strain NBP2, stronger effect = lower value 0.968 | locus YDR195W, strain ref2 0.981 | locus YDR297W, strain sur2, stronger effect = lower value 0.981 | locus YDR318W, strain mcm21, stronger effect = lower value 1 | locus YDR334W, strain swr1, stronger effect = lower value 0.936 | locus YDR335W, strain msn5, stronger effect = lower value 0.979 | locus YDR363W, strain ESC2, stronger effect = lower value 0.979 | locus YDR388W, stronger effect = lower value 0.949 | locus YDR392W, strain spt3, stronger effect = lower value 0.964 | locus YDR502C, strain sam2, stronger effect = lower value 0.959 | locus YEL003W, strain gim4, stronger effect = lower value 0.992 | locus YEL037C, strain rad23, stronger effect = lower value 0.989 | locus YEL061C, strain CIN8 (second series), stronger effect = lower value 0.982 | locus YEL061C, strain CIN8, stronger effect = lower value 0.982 | locus YER002W, strain NOP16, stronger effect = lower value 1.02 | locus YER015W, strain faa2, stronger effect = lower value 0.985 | locus YER016W, strain bim1, stronger effect = lower value 0.998 | locus YER110C, stronger effect = lower value 0.955 | locus YER111C, strain swi4, stronger effect = lower value 0.987 | locus YER155C, strain BEM2 (second series), stronger effect = lower value 1.03 | locus YER155C, strain BEM2, stronger effect = lower value 1.01 | locus YER167W, strain BCK2, stronger effect = lower value 0.989 | locus YFR010W, strain ubp6, stronger effect = lower value 0.982 | locus YGL078C, strain dbp3, stronger effect = lower value 0.985 | locus YGL086W, strain mad1, stronger effect = lower value 0.961 | locus YGL167C, strain pmr1, stronger effect = lower value 0.985 | locus YGL173C, strain kem1, stronger effect = lower value 0.984 | locus YGL227W, strain vid30, stronger effect = lower value 0.996 | locus YGL240W, strain doc1, stronger effect = lower value 1 | locus YGL248W, strain PDE1, stronger effect = lower value 0.981 | locus YGL253W, strain hxk2, stronger effect = lower value 0.96 | locus YGR078C, strain PAC10, stronger effect = lower value 1 and 0.978 | locus YGR135W, strain pre9, stronger effect = lower value 0.99 | locus YGR229C, strain SMI1, stronger effect = lower value 1.01 | locus YGR252W, strain gcn5, stronger effect = lower value 0.867 | locus YHR013C, strain ard1, stronger effect = lower value 0.962 | locus YHR027C, strain rpn1, stronger effect = lower value 0.976 | locus YHR030C, strain SLT2, stronger effect = lower value 0.982 | locus YHR079C, strain IRE1 (second series), stronger effect = lower value 1 | locus YHR079C, strain IRE1, stronger effect = lower value 0.997 | locus YHR094C, strain hxt1, stronger effect = lower value 0.991 | locus YHR129C, strain ARP1, stronger effect = lower value 0.988 | locus YHR142W, strain chs7, stronger effect = lower value 0.971 | locus YHR200W, strain rpn10, stronger effect = lower value 0.993 | locus YIL066C, strain RNR3, stronger effect = lower value 0.975 | locus YIL073C, strain SPO22, stronger effect = lower value 0.94 | locus YIL125W, strain kgd1, stronger effect = lower value 0.985 | locus YIR030C, strain dcg1, stronger effect = lower value 0.982 | locus YJL092W, strain hpr5, stronger effect = lower value 0.988 | locus YJL095W, strain BCK1 (second series), stronger effect = lower value 0.986 | locus YJL095W, strain BCK1, stronger effect = lower value 1.01 and 0.985 | locus YJL115W, strain asf1, stronger effect = lower value 0.966 | locus YJL129C, strain trk1, stronger effect = lower value 1 | locus YJL134W, strain LCB3, stronger effect = lower value 0.978 | locus YJL154C, strain vps35, stronger effect = lower value 0.976 | locus YJL164C, strain tpk1, stronger effect = lower value 0.999 | locus YJL166W, strain qcr8, stronger effect = lower value 0.957 | locus YJL168C, strain set2, stronger effect = lower value 0.995 | locus YJL187C, strain SWE1 (second series), stronger effect = lower value 0.983 | locus YJL187C, strain SWE1, stronger effect = lower value 0.992 | locus YJR043C, strain POL32, stronger effect = lower value 1.02 | locus YJR066W, strain TOR1, stronger effect = lower value 0.932
